# Shown are actives, neighbours in structure and some others; about 2.8% of the full set was active somewhere.
# RGS4 inh = Inhibitors of Regulator of G Protein Signaling (RGS) 4: qHTS | Regulator of G-protein signaling 4 (Homo sapiens), P49798 | Transcreener GDP fluorescence polarization, RGS4-accelerated GTP hydrolysis | Potency, µM (series often up to 114 µM), for inactives: at the top dose activity change, negative = inhibition, usual class: inhibitors | 390,000 compounds, 0.039% hits; active = well fitted inhibition curve with a large enough effect; inconclusive = small, poorly fitted or top-dose-only effect; inactive = no such curve, though single readings can be large or run the other way; also: potency is read from the fitted curve at half-maximal effect; % is scaled to controls: 0 for no effect and ±100 for the full control effect; nearly all actives have a fitted effect of over 75% in size
# Target sequence (P49798 whole entry, looked up): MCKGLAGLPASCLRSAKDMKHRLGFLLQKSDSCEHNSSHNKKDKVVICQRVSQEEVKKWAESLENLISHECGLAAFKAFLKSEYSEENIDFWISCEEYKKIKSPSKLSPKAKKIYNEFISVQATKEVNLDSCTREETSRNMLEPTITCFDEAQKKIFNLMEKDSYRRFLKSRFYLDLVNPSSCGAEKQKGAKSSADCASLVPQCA
#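 MLSMR compounds (23 nl, pin-transferred) preincubated 10 min at room temperature with a 500nM (2x) first reagent, then RGS4 at 900nM (2x) plus Transcreener GDP mix added; fluorescence polarization (620/688 nm) read before and after 90 min at 30 °C.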
# PI4K2A inh = qHTS for small molecular inhibitors of PI4K2A; Phosphatidylinositol 4-kinase type 2-alpha (Homo sapiens), Q9BTU6; purified PI4K2A, ADP-Glo luminescence, 1 h; active compounds read low; activity change, negative = inhibition, % at 76.9 µM; 420,000 compounds, 0.13% hits; AID 1346378, 2018; in the data active = activity change below about -50%; inconclusive = mostly about -30% to -49%;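 also: -100% = wells without enzyme as full effect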
#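 PI4K2A activity was measured by ADP-Glo luminescence: enzyme (4 ug/mL stock) and phosphatidylinositol (1.2 mM stock) in Tris pH 7.5/MgCl2/EGTA/Triton X-100 buffer were reacted with ATP (300 microM stock) for one hour at ambient temperature.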
# DRD3 agonist = qHTS of D3 Dopamine Receptor Agonist: qHTS. D(3) dopamine receptor (Homo sapiens), P35462. D3R DiscoveRx beta-arrestin cells, luminescence, 90 min. AID 652048, 2013. 410,000 compounds, 0.58% hits. max activation, %; in the data active = max activation above about 30%; also: 0% is about no effect
# Target sequence (P35462 whole entry, looked up): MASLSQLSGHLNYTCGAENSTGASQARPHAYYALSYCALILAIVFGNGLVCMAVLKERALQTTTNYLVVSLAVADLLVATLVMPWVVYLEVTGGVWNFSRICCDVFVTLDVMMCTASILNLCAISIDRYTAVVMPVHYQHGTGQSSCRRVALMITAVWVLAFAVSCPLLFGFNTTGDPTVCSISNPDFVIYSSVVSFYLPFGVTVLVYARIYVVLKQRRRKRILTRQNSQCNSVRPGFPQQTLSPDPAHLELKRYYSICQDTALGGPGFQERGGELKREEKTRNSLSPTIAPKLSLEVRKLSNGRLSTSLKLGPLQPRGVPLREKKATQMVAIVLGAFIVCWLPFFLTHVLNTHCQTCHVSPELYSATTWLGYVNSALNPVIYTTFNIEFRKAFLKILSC
#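 Agonist-mode cell screen: cells plated at 1500/well and incubated overnight at 37 °C, then exposed to library compounds for 90 min at 37 °C. Detection reagent was added for 30–60 min at room temperature, and luminescence was read.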
# DRD3 antagonist = qHTS of D3 Dopamine Receptor Antagonist: qHTS; D(3) dopamine receptor (Homo sapiens), P35462; D3R cells, DiscoveRx beta-arrestin luminescence, antagonist mode; active compounds read low; max response, negative = inhibition, %; 360,000 compounds, 2.5% hits; in the data active = max response below about -50%; inconclusive = no clear call, values can overlap the other calls; also: % is scaled to controls: 0 for no effect and ±100 for the full control effect
#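 Cells plated overnight at 1500 cells/well, then exposed to library compounds with dopamine controls for 90 minutes at 37 degrees C. DiscoveRx reagent added for 30–60 minutes at room temperature; luminescence read, quantitative HTS format.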
# LDHA inh = qHTS assay for inhibitors of human lactate dehydrogenase. L-lactate dehydrogenase A chain (Homo sapiens), P00338. purified LDHA, NADH/diaphorase-resazurin fluorescence; active compounds read low. activity change, % (values are at about 110 or 230 µM). 480,000 compounds, 0.15% hits. AID 1347041, 2019; in the data active = activity change below about -30%; inconclusive = mostly about -25% to -30%;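 also: plate controls were DMSO wells for no effect and wells without enzyme for full effect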
#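 Human LDH5 (2 nM) was incubated with 0.06 mM NADH and 0.2 mM pyruvate for 5 min at room temperature in Tris pH 7.4. Remaining NADH was coupled through diaphorase/resazurin, and resorufin fluorescence was read at 0 and 20 min.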
# Akt phos inh = HTS Assay for Inhibitors of Akt Phophorylation: Primary Screen. AID 651550, 2012. Neuro2A IGF-stimulated pAkt S473 HTRF, 20 min; active compounds read low. activity change, % for hits at 50 µM. 360,000 compounds, 0.32% hits; in the data active = activity change below about -80%; inconclusive = mostly about -51% to -80%; also: % is scaled to controls: 0 for no effect and ±100 for the full control effect
#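 Single-point screen (50 µM final compound) in Neuro2A cells stimulated 20 min with 6 nM IGF at 37 deg C. After lysis, Ser473-phosphorylated Akt read by HTRF (ex 330 nm, em 615/665 nm) as the 665/615 ratio.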
# The depositor's hits bear a star; i = inactive; u = inconclusive; x = not tested or not shown; + = active, no number; ! = repeats disagree.
SMILES,RGS4 inh,PI4K2A inh,DRD3 agonist,DRD3 antagonist,LDHA inh,Akt phos inh
Cc1nn(-c2ccccc2)c(C)c1NC(=O)COc1ccc2ccccc2c1,9%,-3,31*,21,2,x
CCn1nc(C(=O)OC(C(=O)NC(N)=O)C(C)C)c2ccccc2c1=O (stereo not drawn),x,x,x,x,0,x
CC(C)(C)NC(=O)CN1CCC(O)(c2ccccc2)CC1,20%,-1,-17,+,4,i
Cc1cc(=O)oc2cc(OCc3nc(C(C)(C)C)no3)ccc12,x,x,x,x,-5,x
COc1ccc(CC(=O)NCC2COc3ccccc3O2)cc1 (stereo not drawn),-14%,0,2,0,-3,i
CC(NC(=O)NC1CCCCC1)C(c1cccs1)N1CCN(c2ccccc2)CC1 (stereo not drawn),14%,-1,-8,-55*,-7,i
CCOC(=O)c1cnn(-c2cc(C)c3ccccc3n2)c1N,-10%,-2,3,31,-2,-133%*
O=C(c1ccccc1Br)N1CCN(c2ccccn2)CC1,4%,1,33*,-11,-7,i
CCCc1nnc(SCC(=O)N2CCCCC2C)n1CC1CCCO1 (stereo not drawn),14%,-3,2,-65*,-3,i
Cc1ccc(Cl)cc1NC(=O)c1cc2ccccc2cc1O,-18%,-1,36*,27,0,i
CCN(CC)C(=O)c1ccc2nc3ccccc3nc2c1,46%,4,-2,-63*,1,i
COC(=O)c1c(NS(=O)(=O)c2cccs2)sc2c1CCCC2,-37%,-2,-4,-57*,-4,i
NC(=O)COC(=O)c1cc(-c2cccs2)nc2ccccc12,x,x,x,x,-8,x
O=C(CN1CCSCC1)N/N=C/c1ccccc1F,38%,3,-9,-19,-23,-98%*
CN(CCc1cnn(C)c1)Cc1nc(Cc2ccccc2)no1,14%,-5,13,4,-7,i
Cc1ccc(NCCCNc2ncccc2C#N)nc1,x,x,x,x,11,x
Cc1ccccc1NC(=O)c1nc2ccccc2nc1N1CCN(C)CC1,x,x,x,x,8,x
Cc1cccc(CSCc2ccc(-c3nc(-c4ccc(Br)cc4)no3)o2)c1,x,x,x,x,-1,x
CCc1c(C(=O)c2ccc[nH]2)oc2ccc(Br)cc12,x,x,x,x,12,x
Cc1cccc(CN2CCN(S(=O)(=O)c3cn(C)nc3C)CC2)c1,x,x,x,x,-9,x
COc1cc(C(=O)OCCc2cc3ccccc3c(=O)o2)cc(OC)c1OC,4%,-2,34*,63,-18,i
Cc1nc2c3ccccc3nn2c(C)c1CCC(=O)Nc1cccc(F)c1,x,x,x,x,-8,x
Cc1ccc(COc2ccc(Br)cc2/C=N/O)cc1,-8%,-3,-5,-94*,0,i
Cc1ccc2nc(CSc3ccccc3NS(=O)(=O)c3c(C)noc3C)cc(=O)n2c1,x,x,x,x,9,x
CC1(C)CC(=O)C(C=Nc2ccccc2Sc2ccccc2)=C(O)C1,-30%,-6,-18,-54*,3,i
SMILES,RGS4 inh,PI4K2A inh,DRD3 agonist,DRD3 antagonist,LDHA inh,Akt phos inh
CCOC(=O)c1c(-c2cccs2)csc1NC(=O)CCCC(=O)O,12%,4,44*,-5,-5,i
CC(C)(C)c1ccc(Oc2ccc(NC(=O)CCC(=O)O)cc2)cc1,x,x,x,x,-8,x
CCOC(=O)N1CCc2c(sc(NC(=O)CN3CCOCC3)c2C#N)C1,-26%,2,11,2,-7,i
COc1ccc2oc(=O)cc(-c3cc4cccc(OC)c4o3)c2c1,0%,-1,1,5,-33*!,i
CC(C)NC(=O)CSc1nc(NC2CC2)c2ccccc2n1,x,x,x,x,-12,x
COc1cccc2sc3cc(NCc4ccc5c(c4)OCO5)ccc3c(=O)c12,4%,0,-8,28,-3,i
CCN1CCN(c2ncc(C(=O)N3CCCc4ccccc43)c3ccccc23)CC1,-6%,-4,4,-69*,-1,i
Cc1ccccc1NC(=O)Nc1nc(C(N)C2CCCCC2)cs1 (stereo not drawn),x,0,-11,-84*,0,i
CCOC(=O)c1cnc(Nc2ccc(C)c(F)c2)c2ccccc12,x,x,x,x,-1,x
COc1ccc(Br)cc1[C@H]1[C@@H]2C=CCC[C@@]2(C)C(=O)N1Cc1ccccc1,3%,6,-36,-55*,-1,i
COc1cccc(C=C2Cc3ccccc3C2=O)c1,x,-4,6,10,-3,i
C=CCn1c(Sc2ncc([N+](=O)[O-])s2)n[nH]c1=O,u,-5,-36,-80*,3,i
CC(C)c1ccc(-c2c(C#N)c(N)nc(SCC(=O)N3CCCCCC3)c2C#N)cc1,-25%,-3,0,12,-3,-124%*
O=C(Nc1ccccc1)c1n[nH]c(Cn2cncn2)n1,6%,-3,5,10,-3,i
COc1cccc(-c2sc3ccc(OC)cc3c2-c2ccc(OCCN(C)C)cc2)c1,-25%,-2,-17,-79*,1,i
Brc1ccc(-c2noc(CC(c3ccccc3)c3ccccc3)n2)cc1,x,x,x,x,-25,x
Oc1ccc(CNc2ccccc2C(F)(F)F)c2cccnc12,x,-14,x,x,34,x
CSc1ccc(CN2CCC2(C)C(=O)NC2CCN(Cc3ccccc3)CC2)cc1 (stereo not drawn),x,0,-19,-111*,-8,i
CCCC(=O)Nc1ccc2c(c1)c1ccccc1n2CC,38%,1,-1,-8,-13,i
Clc1ncccc1-c1nc2ccccc2s1,u,2,6,11,-14,i
O=C(C1CCCN(Cc2ccccc2C(F)(F)F)C1)N1CCCCC1 (stereo not drawn),-2%,5,1,-88*,5,i
CCc1nc(C)ccc1OCC(=O)O,16%,2,-3,10,-7,i
O=C(O)c1cccc(-c2ccc(CNCc3ccccc3)o2)c1,x,x,x,x,3,x

# Screens: PubChem BioAssay, National Center for Advancing Translational Sciences (NCATS)
